Laboratory results from PubChem BioAssay (Tox21).
Inconclusive results are not listed. Calls of active or inactive are those of the source. Calls come from the whole dose curve; as a rule, active = well fitted curve in the direction sought with a large enough effect in the repeat runs; inconclusive = weak or mixed curves; inactive = no such curve, though single readings can be large; an effect the other way counts as inactive or inconclusive.

Tests used:
[1] = A CellTox Green Cytotoxicity Assay to monitor cytotoxicity in HEK293 cells - 40 hour (AID 1224871); note: nearly all actives have a fitted effect of over 45% in size
Outline: (§1)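 Cells (HEK293, 600/well) and dye reagent are dispensed together. After 5 h at 37 C, 23 nL compound is pinned in. Plates stay at 37 C for 40 h with fluorescence read at 0h, 8h, 16h, 24h, 32h and 40h.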

[2] = qHTS RealTime-Glo MT Cell Viability Assay in HEK293 cells - 16 hour (AID 1224872); note: top concentration of the series differs between compounds; nearly all actives have a fitted effect of over 50% in size
Outline: (§2)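 Reads taken at 0, 8, 16, 24, 32 and 40 h from the same wells. HEK293 cells (600/well) carried RealTime-Glo reagents from seeding, with compound added after a 5 h settle at 37 C.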

[3] = qHTS RealTime-Glo MT Cell Viability Assay in HepG2 cells - 8 hour (AID 1224873); note: nearly all actives have a fitted effect of over 55% in size
Outline: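 HepG2 cells (600/well) mixed with RealTime-Glo MT reagent, settled 5 h at 37 C/5% CO2 before compound addition. Nonlytic NanoLuc luminescence from viable-cell prosubstrate reduction read repeatedly during 40 h treatment at 37 C.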

[4] = qHTS RealTime-Glo MT Cell Viability Assay in HEK293 cells - 40 hour (AID 1224874); conditions: RealTime-Glo luminescence; max response: stronger effect = lower value; note: nearly all actives have a fitted effect of over 50% in size
Outline: (§3)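 Real-time viability in HEK293: signal arises when living cells convert a prosubstrate for NanoLuc in the medium, so luminescence tracks viable cell number. Compound (23 nL, DMSO) added 5 h post-seeding; kinetic reads at 0–40 h, 37 C.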

[5] = A CellTox Green Cytotoxicity Assay to monitor cytotoxicity in HEK293 cells - 24 hour (AID 1224875); note: series mostly up to about 77 µM; nearly all actives have a fitted effect of over 45% in size
Outline: as §1

[6] = A CellTox Green Cytotoxicity Assay to monitor cytotoxicity in HepG2 cells - 16 hour (AID 1224876); note: nearly all actives have a fitted effect of over 45% in size
Outline: (§4)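 Cells and non-lytic dye reagent are dispensed together (600 HepG2 cells/well) and incubated 5 h before DMSO compound transfer. Kinetic fluorescence is then recorded in the same wells during 40 h at 37 C.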

[7] = qHTS RealTime-Glo MT Cell Viability Assay in HepG2 cells - 32 hour (AID 1224877); note: nearly all actives have a fitted effect of over 55% in size
Outline: (§5)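 HepG2 suspension premixed with RealTime-Glo reagents is plated at 600 cells per well and left 5 h at 37 C/5% CO2. Compounds in DMSO then go in, and bioluminescence reflecting viable cell number is recorded over 40 h.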

[8] = A CellTox Green Cytotoxicity Assay to monitor cytotoxicity in HepG2 cells - 24 hour (AID 1224878); note: nearly all actives have a fitted effect of over 45% in size
Outline: as §4

[9] = A CellTox Green Cytotoxicity Assay to monitor cytotoxicity in HepG2 cells - 40 hour (AID 1224879); note: nearly all actives have a fitted effect of over 40% in size
Outline: as §4

[10] = qHTS RealTime-Glo MT Cell Viability Assay in HEK293 cells - 0 hour (AID 1224880)
Outline: as §3

[11] = A CellTox Green Cytotoxicity Assay to monitor cytotoxicity in HEK293 cells - 32 hour (AID 1224881); note: nearly all actives have a fitted effect of over 40% in size
Outline: as §1

[12] = A CellTox Green Cytotoxicity Assay to monitor cytotoxicity in HepG2 cells - 0 hour (AID 1224882); note: nearly all actives have a fitted effect of over 35% in size
Outline: as §4

[13] = A CellTox Green Cytotoxicity Assay to monitor cytotoxicity in HepG2 cells - 32 hour (AID 1224883); note: nearly all actives have a fitted effect of over 50% in size
Outline: as §4

[14] = A CellTox Green Cytotoxicity Assay to monitor cytotoxicity in HEK293 cells - 8 hour (AID 1224884); note: nearly all actives have a fitted effect of over 35% in size
Outline: as §1

[15] = qHTS RealTime-Glo MT Cell Viability Assay in HepG2 cells - 16 hour (AID 1224885); note: nearly all actives have a fitted effect of over 50% in size
Outline: as §5

[16] = qHTS RealTime-Glo MT Cell Viability Assay in HEK293 cells - 24 hour (AID 1224886)
Outline: as §2

[17] = qHTS RealTime-Glo MT Cell Viability Assay in HEK293 cells - 8 hour (AID 1224887)
Outline: as §3

[18] = A CellTox Green Cytotoxicity Assay to monitor cytotoxicity in HEK293 cells - 16 hour (AID 1224888); note: nearly all actives have a fitted effect of over 35% in size
Outline: as §1

[19] = qHTS RealTime-Glo MT Cell Viability Assay in HepG2 cells - 0 hour (AID 1224889); note: nearly all actives have a fitted effect of over 50% in size
Outline: as §5

[20] = A CellTox Green Cytotoxicity Assay to monitor cytotoxicity in HepG2 cells - 8 hour (AID 1224890); note: nearly all actives have a fitted effect of over 45% in size
Outline: as §4
% is set by controls: 0 for no effect and ±100 for the full control effect.

CC[N+](C)(CC)CCOC(=O)C1c2ccccc2Oc2ccccc21
inactive: Potency [1] | Potency [2] | outcome [3] | max response [4] 3.05% | outcome [5] | outcome [6] | Potency [7] | outcome [8] | Potency [9] | Potency [10] | outcome [11] | Potency [12] | Potency [13] | outcome [14] | outcome [15] | Potency [16] | Potency [17] | outcome [18] | Potency [19] | outcome [20]

N[C@@H](CCC(=O)O)C(=O)O
inactive: Potency [1] | Potency [2] | outcome [3] | max response [4] -0.971% | outcome [5] | outcome [6] | Potency [7] | outcome [8] | Potency [9] | Potency [10] | outcome [11] | Potency [12] | Potency [13] | outcome [14] | outcome [15] | Potency [16] | Potency [17] | outcome [18] | Potency [19] | outcome [20]

Cc1onc(-c2c(Cl)cccc2Cl)c1C(=O)Cl
inactive: Potency [1] | Potency [2] | outcome [3] | max response [4] 2.75% | outcome [5] | outcome [6] | Potency [7] | outcome [8] | Potency [9] | Potency [10] | outcome [11] | Potency [12] | Potency [13] | outcome [14] | outcome [15] | Potency [16] | Potency [17] | outcome [18] | Potency [19] | outcome [20]

CC1(C)[C@@H]2CC[C@@]1(C)[C@H](O)C2
inactive: Potency [1] | Potency [2] | outcome [3] | max response [4] 2.75% | outcome [5] | outcome [6] | Potency [7] | outcome [8] | Potency [9] | Potency [10] | outcome [11] | Potency [12] | Potency [13] | outcome [14] | outcome [15] | Potency [16] | Potency [17] | outcome [18] | Potency [19] | outcome [20]

Cc1ccc(-c2ccccc2C#N)cc1
inactive: Potency [1] | Potency [2] | outcome [3] | max response [4] 1.26% | outcome [5] | outcome [6] | Potency [7] | outcome [8] | Potency [9] | Potency [10] | outcome [11] | Potency [12] | Potency [13] | outcome [14] | outcome [15] | Potency [16] | Potency [17] | outcome [18] | Potency [19] | outcome [20]

C[N+]12CCC(CC1)C(OC(=O)C(O)(c1ccccc1)c1ccccc1)C2 (stereo not given)
inactive: Potency [1] | Potency [2] | outcome [3] | max response [4] 4.99% | outcome [5] | outcome [6] | Potency [7] | outcome [8] | Potency [9] | Potency [10] | outcome [11] | Potency [12] | Potency [13] | outcome [14] | outcome [15] | Potency [16] | Potency [17] | outcome [18] | Potency [19] | outcome [20]

CN1[C@@H]2CC[C@H]1CC(OC(=O)C(O)c1ccccc1)C2 (stereo not given in full)
inactive: Potency [1] | Potency [2] | outcome [3] | max response [4] 3.93% | outcome [5] | outcome [6] | Potency [7] | outcome [8] | Potency [9] | Potency [10] | outcome [11] | Potency [12] | Potency [13] | outcome [14] | outcome [15] | Potency [16] | Potency [17] | outcome [18] | Potency [19] | outcome [20]

CC(=O)N[C@H]1[C@H]([C@H](O)[C@H](O)CO)OC(C(=O)O)=C[C@@H]1N=C(N)N
inactive: Potency [1] | Potency [2] | outcome [3] | max response [4] 2.18% | outcome [5] | outcome [6] | Potency [7] | outcome [8] | Potency [9] | Potency [10] | outcome [11] | Potency [12] | Potency [13] | outcome [14] | outcome [15] | Potency [16] | Potency [17] | outcome [18] | Potency [19] | outcome [20]

NC(=O)N1c2ccccc2CC(=O)c2ccccc21
inactive: Potency [1] | Potency [2] | outcome [3] | max response [4] 2.12% | outcome [5] | outcome [6] | Potency [7] | outcome [8] | Potency [9] | Potency [10] | outcome [11] | Potency [12] | Potency [13] | outcome [14] | outcome [15] | Potency [16] | Potency [17] | outcome [18] | Potency [19] | outcome [20]

C[C@@H]1CCC[C@H](C)N1
inactive: Potency [1] | Potency [2] | outcome [3] | max response [4] 0.353% | outcome [5] | outcome [6] | Potency [7] | outcome [8] | Potency [9] | Potency [10] | outcome [11] | Potency [12] | Potency [13] | outcome [14] | outcome [15] | Potency [16] | Potency [17] | outcome [18] | Potency [19] | outcome [20]

CCOC(=O)CCC(=O)OCC
inactive: Potency [1] | Potency [2] | outcome [3] | max response [4] 3.67% | outcome [5] | outcome [6] | Potency [7] | outcome [8] | Potency [9] | Potency [10] | outcome [11] | Potency [12] | Potency [13] | outcome [14] | outcome [15] | Potency [16] | Potency [17] | outcome [18] | Potency [19] | outcome [20]

C=COC(=O)C(C)(CC)CCC(C)C (stereo not given)
inactive: Potency [1] | Potency [2] | outcome [3] | max response [4] 0.193% | outcome [5] | outcome [6] | Potency [7] | outcome [8] | Potency [9] | Potency [10] | outcome [11] | Potency [12] | Potency [13] | outcome [14] | outcome [15] | Potency [16] | Potency [17] | outcome [18] | Potency [19] | outcome [20]

COc1cccc(OC)c1C(=O)N[C@@H]1C(=O)N2[C@@H]1SC(C)(C)[C@@H]2C(=O)O
inactive: Potency [1] | Potency [2] | outcome [3] | max response [4] 4.53% | outcome [5] | outcome [6] | Potency [7] | outcome [8] | Potency [9] | Potency [10] | outcome [11] | Potency [12] | Potency [13] | outcome [14] | outcome [15] | Potency [16] | Potency [17] | outcome [18] | Potency [19] | outcome [20]
